PLC-beta3 inh: blocks human PLC-beta3 enzyme activity | Q01970 | Purified PLC-beta3, fluorogenic substrate, fluorescence | inhibition, % at 12.2 µM | 0.18% of 370,000 active | AID 720704; in the data active = inhibition above about 11%;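 note: 0% = median of compound wells on plate and 100% = full blocker control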
Rce1 inhib: yeast Ras-converting enzyme inhibition; Q03530; yeast membranes, quenched prenylated peptide cleavage fluorescence; calls only; 0.27% of 290,000 active;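 active = fall in fluorescence gain of 50% or more versus controls, with final raw signal at or below 3038400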;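 note: plate controls were neutral control wells for no effect and wells lacking membranes for full effect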
ADAM17 inh: inhibits human ADAM17; 0.83% of 370,000 active; recombinant ADAM17, EDANS/DABCYL FRET peptide cleavage; inhibition, % at 6.95 µM; AID 720648;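 active = inhibition above the mean of compounds lying between control limits plus 3 SD, set per campaign, cut at about 8.5% in these data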;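 note: 0% = DMSO-only wells as the low control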
Target sequence (P78536 215-824 limits assumed): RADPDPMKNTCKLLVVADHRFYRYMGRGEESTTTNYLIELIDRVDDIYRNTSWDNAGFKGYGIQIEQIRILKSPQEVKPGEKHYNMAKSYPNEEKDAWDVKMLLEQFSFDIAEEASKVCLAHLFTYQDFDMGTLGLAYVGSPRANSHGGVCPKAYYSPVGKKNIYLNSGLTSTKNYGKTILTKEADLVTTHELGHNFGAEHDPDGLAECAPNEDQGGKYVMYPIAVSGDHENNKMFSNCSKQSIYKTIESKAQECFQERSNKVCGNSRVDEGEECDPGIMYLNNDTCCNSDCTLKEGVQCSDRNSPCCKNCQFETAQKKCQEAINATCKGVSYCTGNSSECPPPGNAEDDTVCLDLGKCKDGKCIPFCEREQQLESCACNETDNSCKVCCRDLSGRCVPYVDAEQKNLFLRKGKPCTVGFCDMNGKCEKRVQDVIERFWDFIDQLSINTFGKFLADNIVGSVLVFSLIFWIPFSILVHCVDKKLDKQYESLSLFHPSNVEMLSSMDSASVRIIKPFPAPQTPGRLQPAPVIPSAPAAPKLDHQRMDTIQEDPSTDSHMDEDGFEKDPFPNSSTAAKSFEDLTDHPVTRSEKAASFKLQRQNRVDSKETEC
PLCg1 inh: inhibitors of human phospholipase C gamma1 | inhibition, % at 12.2 µM | 0.84% of 370,000 active | purified PLC-gamma1, fluorogenic substrate, fluorescence | AID 720700 | P19174; in the data active = inhibition above about 9.5%
ADAM10 inh: ADAM10 inhibition, QFRET primary screen | recombinant ADAM10, EDANS/DABCYL FRET peptide cleavage, 3 h | inhibition, % at 7 µM | 0.62% of 370,000 active;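 active = inhibition above a per-campaign cutoff equal to the mean of compounds falling between control-based bounds plus 3 SD, cut at about 20% in these data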;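 note: 0% = DMSO wells while the 100% control is not disclosed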
ADAM10 ctr: counter-screen for ADAM17 exosite inhibitors: inhibitors of human ADAM10 | shares compounds with ADAM17 inh | recombinant ADAM10, EDANS/DABCYL FRET peptide cleavage, 3 h | inhibition, % at 6.95 µM | 47% of 2,900 active | AID 743256;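 active = mean inhibition over the triplicate runs exceeds the activity threshold set in the earlier primary screen, cut at about 20% in these data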;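 note: 0% = DMSO wells and 100% = marimastat wells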
ADAM17 confirm: human ADAM17 inhibition, confirmation. 65% of 2,900 active. shares compounds with ADAM17 inh. recombinant ADAM17, EDANS/DABCYL QFRET peptide cleavage. inhibition, % at 6.95 µM;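 active = mean inhibition across replicates above the hit cutoff set in the primary screen, cut at about 8.5% in these data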;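 note: 0% = DMSO wells and 100% = marimastat wells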
* hit, by the source's call; i = inactive; . = no result given. Hits are enriched below; roughly 2.1% of the tested compounds scored in any of these assays.

SMILES	PLC-beta3 inh	Rce1 inhib	ADAM17 inh	PLCg1 inh	ADAM10 inh	ADAM10 ctr	ADAM17 confirm
CC1CCCCN1C(=O)N[C@@H](Cc1ccccc1)C(=O)O (some centres not stated)	1	i	-5	4	-5	.	.
COc1ccc(-c2csc(NC(=O)CSc3nc(SC)ns3)n2)cc1	1	i	15*	5	33*	26*	17*
CC(C)(C)c1ccc(CC(=O)N2CCC2(C)C(=O)NCCC#N)cc1 (configuration not stated)	2	.	-4	0	-8	.	.
CCCOc1ccccc1C(=O)N(Cc1cccs1)C1CCS(=O)(=O)C1 (configuration not stated)	12*	i	10*	3	11	10	8
CCOc1ccc(C(=O)NC(C(=O)NCC2CCCO2)C(C)C)cc1 (configuration not stated)	-9	i	-5	-3	2	.	.
COc1ccc(-n2c(=S)[nH]c3c(oc4ccccc43)c2=O)cc1	0	i	9.2*	0	6	3	6
COC(=O)[C@H](CC(C)C)NCc1cccc(CN[C@@H](CC(C)C)C(=O)OC)c1	5	i	8.9*	6	7	7	3
CC1(C)O[C@@H]2[C@H](O1)[C@@H](CO)O[C@H]2n1ccc(=O)[nH]c1=O	8	.	-1	3	-3	.	.
COc1ccc(NC(C)C(=O)N/N=C/c2ccccc2OCc2ccc(Br)cc2)cc1 (configuration not stated)	-7	i	14*	0	19	14	20*
CCCOC(=O)c1ccc(Oc2c(-c3ccc(OC)cc3O)n[nH]c2C)cc1	0	i	5	-1	17	.	.
COc1ccc2cc(S(=O)(=O)NCc3cccnc3)ccc2c1	-9	i	-5	4	-1	.	.
CCOC(=O)c1c(C)[nH]c(C(=O)OCc2ccccc2)c1C	-8	i	8.8*	-1	13	12	8.9*
O=C(Nc1ccc(Br)cc1)c1ccc(F)c(S(=O)(=O)NCc2cccs2)c1	5	i	9.3*	3	20*	25*	16*
COc1ccc(C(CNC(=O)c2cccc(N(C)C)c2)N2CCCC2)cc1 (configuration not stated)	-115	i	9.4*	-86	2	-41	-3
C/C(=N\NC(=S)NCc1ccccc1)c1ccc2ccccc2c1OC(F)F	-13	i	12*	0	18	4	8
CN(C)c1ccc(NC(=O)c2ccc(COc3cccc(Cl)c3)o2)cc1	-11	i	10*	-8	17	18	12*
Cc1ccc(NC(=O)c2ccc(F)cc2)cc1S(=O)(=O)N1CCCCCC1	8	i	4	8	6	.	.
Cc1cc(N2CCCC2=O)cc(C)c1S(=O)(=O)NCCOc1ccc(C(C)(C)C)cc1	2	i	11*	1	16	8	6
Cc1ccccc1-c1cc2nc(Oc3cccc4ccccc34)n(C)c(=O)c2s1	-1	.	9.2*	7	1	15	9.5*
Cc1cccc(OCCC(=O)Nc2ccc(C)c(S(=O)(=O)N3CCCCC3)c2)c1	2	i	14*	-2	26*	36*	18*
CN(Cc1ccc(F)cc1)C(=O)c1cccc(OCc2ccccc2)c1	1	i	8.7*	6	13	7	12*
Cc1[nH]c2ccccc2c1C(=O)C(=O)NCc1ccncc1	2	i	0	4	-1	.	.
CN(CC(=O)Nc1cccc(F)c1)C(=O)CCNC(=O)c1ccco1	-6	i	-3	-3	2	.	.
CCOc1ccc(C(=O)N/N=C/c2cccc3cccnc23)cc1	-1	i	3	0	3	.	.
O=C(OCC(=O)c1c[nH]c2ccccc12)c1ccc(Br)o1	.	i	.	.	.	.	.
SMILES	PLC-beta3 inh	Rce1 inhib	ADAM17 inh	PLCg1 inh	ADAM10 inh	ADAM10 ctr	ADAM17 confirm
Cc1ccc(S(=O)(=O)Nc2cc(Cl)c(O)c3ncccc23)cc1	-15	i	14*	-9	11	8	17*
O=C(CN1C(=O)c2ccccc2S1(=O)=O)Nc1cc(S(=O)(=O)N2CCCCC2)ccc1Cl	-2	.	10*	7	1	17	13*
O=C(NC(NC(=S)Nc1c(Cl)cccc1Cl)C(Cl)(Cl)Cl)OCc1ccccc1 (configuration not stated)	-2	i	12*	0	14	33*	16*
CCCCCCNC(=O)O[C@@]12CN(S(=O)(=O)c3ccc(C)cc3)C[C@]1(O)Cn1c(=O)n(CCCCCC)c(=O)n1C2	3	.	-1	-1	-6	.	.
O=C(Cn1cccc1C(=O)c1ccccc1)NCc1ccc(Cl)cc1	-3	i	-3	2	-1	.	.
CCN(C(=O)COC(=O)c1cc(=O)[nH]c2ccccc12)C1CCS(=O)(=O)C1 (configuration not stated)	-301	i	-87	-211	-321	.	.
CN(C(=O)c1ccc(NC(=O)Cc2cccc(NC(=O)C3CCCN(C(=O)C4CCC4)C3)c2)cc1)C1CC1 (configuration not stated)	3	.	-1	1	-3	.	.
Nc1cc(S(=O)(=O)N2CCCCC2)ccc1Oc1ccc(Cl)cc1	6	i	8.8*	1	20	17	11*
NC(=O)C1CCN(C(=O)Cc2ccsc2)CC1	-6	i	-2	-6	-7	.	.
Cc1ccc(S(=O)(=O)N2C[C@H]3C(=O)C[C@@H](c4ccccc4F)N(S(=O)(=O)c4ccc(C)cc4)[C@H]3C[C@H]2c2ccccc2)cc1	1	.	10*	2	-1	14	6
Cc1cccc(Nc2nc(N)c([N+](=O)[O-])c(N3CCN(C)CC3)n2)c1	0	i	-2	3	-7	.	.
COc1cccc(CNC(=O)CSCc2cnn(-c3ccccc3)c2-n2cccc2)c1	8	i	14*	9	18	0	4
Nc1nonc1-c1nc2ccccc2n1CC(=O)N1CCCCC1	4	i	9.9*	3	12	-12	-1
CCOc1ccc(CN(C)CC(=O)NCc2ccccc2)cc1	-8	i	-11	0	-10	.	.
